Laboratory results published in the supplement of paper PMC12282887.
± gives the standard deviation of the averaged measurements.

What was measured:
Test in all cases: promoter activity interaction Z-score (Lux/OD deviation from empty-vector control); higher = stronger promoter induction by the compound
[1] = tested on: E. coli BW25113 acrABp lux reporter
Summary of the method: (§1)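 Low-copy luxCDABE promoter reporters were carried by E. coli BW25113, either wild type or lacking one of three genes, grown in 40 µl LB Lennox in 384-well plates at 37°C. Each compound was run at four 1:2 dilutions in biological duplicates, with OD600 and luminescence read every 30 min for 12 h. Integration used 0–8 h for wild type and 1–9 h for deletion strains, and wells under 10% of the median growth value were removed. Luminescence normalised to growth was fitted against a control, and the Z-transformed residual is the score.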

[2] = tested on: E. coli BW25113 micFp lux reporter
Summary of the method: as §1

[3] = tested on: E. coli BW25113 ompFp lux reporter
Summary of the method: as §1

[4] = tested on: E. coli BW25113 robp lux reporter
Summary of the method: as §1

[5] = tested on: E. coli BW25113 soxSp lux reporter
Summary of the method: as §1

[6] = tested on: E. coli BW25113 tolCp lux reporter
Summary of the method: as §1

[7] = 13.7 µg/ml, genetic background: wild type
[8] = 13.7 µg/ml, genetic background: ΔmarA
[9] = 13.7 µg/ml, genetic background: Δrob
[10] = 13.7 µg/ml, genetic background: ΔsoxS
[11] = 27.5 µg/ml, genetic background: wild type
[12] = 27.5 µg/ml, genetic background: ΔmarA
[13] = 27.5 µg/ml, genetic background: Δrob
[14] = 27.5 µg/ml, genetic background: ΔsoxS
[15] = 54.9 µg/ml, genetic background: wild type
[16] = 54.9 µg/ml, genetic background: ΔmarA
[17] = 54.9 µg/ml, genetic background: Δrob
[18] = 54.9 µg/ml, genetic background: ΔsoxS
[19] = 109.8 µg/ml, genetic background: wild type
[20] = 109.8 µg/ml, genetic background: ΔmarA
[21] = 109.8 µg/ml, genetic background: Δrob
[22] = 109.8 µg/ml, genetic background: ΔsoxS

`CNC[C@H](O)c1ccc(O)c(O)c1` [Adrenalin] was tested. Which “promoter activity interaction Z-score” value [1, 7] did it give?
Its value is -0.118 ± 0.26.

What about the “promoter activity interaction Z-score” value [1, 8] of the same compound?
Its value is -0.4 ± 0.56.

What about the “promoter activity interaction Z-score” value [1, 9] of the same compound?
The value was 0.0418 ± 0.19.

And the “promoter activity interaction Z-score” value [1, 10]?
Its value is -0.382 ± 0.4.

What about the “promoter activity interaction Z-score” value [1, 11] of the same compound?
The value was -0.0931 ± 0.1.

And the “promoter activity interaction Z-score” value [1, 12]?
The value was 0.531 ± 0.016.

And the “promoter activity interaction Z-score” value [1, 13]?
Its value is -0.104 ± 0.11.

And the “promoter activity interaction Z-score” value [1, 14]?
The value was -0.043 ± 0.052.

What about the “promoter activity interaction Z-score” value [1, 15] of the same compound?
The value was -0.373 ± 0.29.

And the “promoter activity interaction Z-score” value [1, 16]?
Its value is 0.688 ± 0.54.

And the “promoter activity interaction Z-score” value [1, 17]?
The value was -0.345 ± 0.12.

And the “promoter activity interaction Z-score” value [1, 18]?
The value was -0.566 ± 0.013.

And the “promoter activity interaction Z-score” value [1, 19]?
Its value is -0.472 ± 0.26.

What about the “promoter activity interaction Z-score” value [1, 20] of the same compound?
Its value is 0.342 ± 0.19.

And the “promoter activity interaction Z-score” value [1, 21]?
The value was 0.0555 ± 0.04.

What about the “promoter activity interaction Z-score” value [1, 22] of the same compound?
The value was 0.539 ± 0.12.

What about the “promoter activity interaction Z-score” value [2, 7] of the same compound?
Its value is -0.11 ± 0.0085.

What about the “promoter activity interaction Z-score” value [2, 8] of the same compound?
Its value is -0.0104 ± 0.018.

What about the “promoter activity interaction Z-score” value [2, 9] of the same compound?
Its value is 0.263 ± 0.12.

What about the “promoter activity interaction Z-score” value [2, 10] of the same compound?
The value was -0.351 ± 0.072.

What about the “promoter activity interaction Z-score” value [2, 11] of the same compound?
The value was -0.259 ± 0.091.

What about the “promoter activity interaction Z-score” value [2, 12] of the same compound?
Its value is -0.0735 ± 0.14.

What about the “promoter activity interaction Z-score” value [2, 13] of the same compound?
The value was 0.173 ± 0.31.

What about the “promoter activity interaction Z-score” value [2, 14] of the same compound?
The value was 0.192 ± 0.11.

What about the “promoter activity interaction Z-score” value [2, 15] of the same compound?
The value was -0.122 ± 0.19.

And the “promoter activity interaction Z-score” value [2, 16]?
Its value is 0.0635 ± 0.093.

And the “promoter activity interaction Z-score” value [2, 17]?
The value was 0.189 ± 0.21.

What about the “promoter activity interaction Z-score” value [2, 18] of the same compound?
The value was -0.508 ± 0.077.

And the “promoter activity interaction Z-score” value [2, 19]?
The value was -0.426 ± 0.33.

What about the “promoter activity interaction Z-score” value [2, 20] of the same compound?
The value was -0.136 ± 0.074.

What about the “promoter activity interaction Z-score” value [2, 21] of the same compound?
The value was 0.0853 ± 0.074.

What about the “promoter activity interaction Z-score” value [2, 22] of the same compound?
The value was -0.142 ± 0.14.

And the “promoter activity interaction Z-score” value [3, 7]?
Its value is 0.379 ± 0.018.

What about the “promoter activity interaction Z-score” value [3, 8] of the same compound?
Its value is -0.309 ± 0.22.

What about the “promoter activity interaction Z-score” value [3, 9] of the same compound?
Its value is -0.171 ± 0.37.

And the “promoter activity interaction Z-score” value [3, 10]?
Its value is -0.679 ± 0.25.

And the “promoter activity interaction Z-score” value [3, 11]?
The value was 0.362 ± 0.017.

What about the “promoter activity interaction Z-score” value [3, 12] of the same compound?
The value was 0.00142 ± 0.52.

What about the “promoter activity interaction Z-score” value [3, 13] of the same compound?
Its value is -0.0408 ± 0.55.

What about the “promoter activity interaction Z-score” value [3, 14] of the same compound?
The value was -0.0291 ± 0.36.

What about the “promoter activity interaction Z-score” value [3, 15] of the same compound?
The value was -0.597 ± 0.18.

And the “promoter activity interaction Z-score” value [3, 16]?
Its value is 0.175 ± 0.27.

What about the “promoter activity interaction Z-score” value [3, 17] of the same compound?
Its value is -1.07 ± 0.55.

And the “promoter activity interaction Z-score” value [3, 18]?
The value was -0.961 ± 0.21.

And the “promoter activity interaction Z-score” value [3, 19]?
The value was -0.0147 ± 0.25.

What about the “promoter activity interaction Z-score” value [3, 20] of the same compound?
Its value is -0.377 ± 0.44.

And the “promoter activity interaction Z-score” value [3, 21]?
The value was -0.876 ± 1.6.

What about the “promoter activity interaction Z-score” value [3, 22] of the same compound?
The value was -0.239 ± 0.22.

What about the “promoter activity interaction Z-score” value [4, 7] of the same compound?
Its value is -0.189 ± 0.26.

What about the “promoter activity interaction Z-score” value [4, 8] of the same compound?
Its value is -0.738 ± 0.13.

And the “promoter activity interaction Z-score” value [4, 9]?
The value was -0.362 ± 0.49.

And the “promoter activity interaction Z-score” value [4, 10]?
The value was -0.567 ± 0.17.

And the “promoter activity interaction Z-score” value [4, 11]?
The value was 0.83 ± 0.5.

And the “promoter activity interaction Z-score” value [4, 12]?
Its value is -0.178 ± 0.0036.

And the “promoter activity interaction Z-score” value [4, 13]?
Its value is -0.489 ± 0.6.

And the “promoter activity interaction Z-score” value [4, 14]?
Its value is -0.00139 ± 0.12.

What about the “promoter activity interaction Z-score” value [4, 15] of the same compound?
Its value is -0.414 ± 0.15.

And the “promoter activity interaction Z-score” value [4, 16]?
The value was -0.097 ± 0.33.

What about the “promoter activity interaction Z-score” value [4, 17] of the same compound?
Its value is -0.505 ± 1.8.

And the “promoter activity interaction Z-score” value [4, 18]?
The value was -0.645 ± 0.021.

And the “promoter activity interaction Z-score” value [4, 19]?
The value was -0.53 ± 0.61.

And the “promoter activity interaction Z-score” value [4, 20]?
The value was -0.598 ± 0.62.

And the “promoter activity interaction Z-score” value [4, 21]?
The value was -1.48 ± 0.78.

And the “promoter activity interaction Z-score” value [4, 22]?
Its value is -1.95 ± 0.2.

And the “promoter activity interaction Z-score” value [5, 7]?
The value was 0.381 ± 0.43.

What about the “promoter activity interaction Z-score” value [5, 8] of the same compound?
Its value is 0.0748 ± 0.12.

What about the “promoter activity interaction Z-score” value [5, 9] of the same compound?
The value was 0.425 ± 0.29.

And the “promoter activity interaction Z-score” value [5, 10]?
The value was -0.181 ± 0.096.

What about the “promoter activity interaction Z-score” value [5, 11] of the same compound?
The value was 0.23 ± 0.19.

And the “promoter activity interaction Z-score” value [5, 12]?
Its value is 0.131 ± 0.16.

And the “promoter activity interaction Z-score” value [5, 13]?
The value was 0.208 ± 0.28.

And the “promoter activity interaction Z-score” value [5, 14]?
The value was 0.264 ± 0.64.

What about the “promoter activity interaction Z-score” value [5, 15] of the same compound?
The value was 0.0152 ± 0.17.

What about the “promoter activity interaction Z-score” value [5, 16] of the same compound?
Its value is -0.0453 ± 0.22.

What about the “promoter activity interaction Z-score” value [5, 17] of the same compound?
The value was 0.121 ± 0.0073.

And the “promoter activity interaction Z-score” value [5, 18]?
The value was -0.333 ± 0.19.

What about the “promoter activity interaction Z-score” value [5, 19] of the same compound?
The value was -0.143 ± 0.091.

And the “promoter activity interaction Z-score” value [5, 20]?
The value was -0.248 ± 0.045.

What about the “promoter activity interaction Z-score” value [5, 21] of the same compound?
The value was 0.0524 ± 0.1.

What about the “promoter activity interaction Z-score” value [5, 22] of the same compound?
The value was 0.0254 ± 0.36.

And the “promoter activity interaction Z-score” value [6, 7]?
Its value is -0.595 ± 0.65.

What about the “promoter activity interaction Z-score” value [6, 8] of the same compound?
The value was -0.333 ± 0.39.

And the “promoter activity interaction Z-score” value [6, 9]?
The value was 0.343 ± 0.15.

And the “promoter activity interaction Z-score” value [6, 10]?
The value was -0.571 ± 0.34.

What about the “promoter activity interaction Z-score” value [6, 11] of the same compound?
The value was -0.0385 ± 0.61.

And the “promoter activity interaction Z-score” value [6, 12]?
The value was -0.394 ± 0.82.

What about the “promoter activity interaction Z-score” value [6, 13] of the same compound?
The value was -0.578 ± 0.57.

And the “promoter activity interaction Z-score” value [6, 14]?
Its value is 1.04 ± 1.6.

And the “promoter activity interaction Z-score” value [6, 15]?
Its value is -0.749 ± 0.67.

What about the “promoter activity interaction Z-score” value [6, 16] of the same compound?
Its value is 0.176 ± 0.046.

What about the “promoter activity interaction Z-score” value [6, 17] of the same compound?
The value was -0.0706 ± 0.3.

And the “promoter activity interaction Z-score” value [6, 18]?
Its value is 0.0714 ± 0.89.

What about the “promoter activity interaction Z-score” value [6, 19] of the same compound?
The value was -0.414 ± 0.029.

And the “promoter activity interaction Z-score” value [6, 20]?
Its value is -0.30805 ± 0.0003.

And the “promoter activity interaction Z-score” value [6, 21]?
The value was -0.0487 ± 0.27.

What about the “promoter activity interaction Z-score” value [6, 22] of the same compound?
The value was -0.39 ± 1.4.
